# Assay outcomes deposited in PubChem BioAssay by several laboratories.
# KLF5 inhibitor – kruppel-like factor 5 inhibition | DLD-1 KLF5 promoter-luciferase reporter, luminescence | inhibition, % at 5 µM | 0.23% of 290,000 active | AID 1700;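 active = inhibition above a per-plate limit of that plate's mean compound inhibition plus 3 SD, cut at about 60% in these data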;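 also: 0% = DMSO wells and 100% = LY294002 at 200 µM; higher means less KLF5 promoter-driven luciferase light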
# aSyn 5UTR inh – MLPCN primary screen, SNCA 5' untranslated region; alpha-synuclein 5'UTR reporter, inhibitor activity; AID 1813; inhibition, % (tested at 7.5 µM); 0.82% of 300,000 active; in the data active = inhibition above about 60%; inconclusive = no clear call, values can overlap the other calls;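 also: H4 neuroglioblastoma cells stably carrying SNCA 5'UTR luciferase fusion; 0% = DMSO wells and 100% = positive control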
# APP transl inh – APP translation inhibition. inhibition, % at 2 µM. 0.82% of 190,000 active. SH-SY5Y APP 5'UTR-luciferase reporter, luminescence;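 active = inhibition above a set limit, derived from the sample mean plus 3 SD, cut at about 45% in these data; inconclusive = one replicate passes the limit while the other fails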
# BaF3 tox – reduces parental Ba/F3 cell viability, JAK2V617F counter-screen; CellTiter-Glo ATP luminescence; inhibition, % at 5.6 µM; 1.1% of 220,000 active;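 active = inhibition above a per-campaign cutoff, the mean inhibition of all tested compounds plus 3 SD, cut at about 27% in these data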;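 also: 0% = DMSO wells and 100% = JAK Inhibitor I control wells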
# IEC-6 tox-1 – counter-screen for KLF5 inhibitors: cytotoxicity in IEC-6 cells | IEC-6 cytotoxicity, luminescence viability | inhibition, % at 5 µM | 0.78% of 290,000 active;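 also: 0% = plate median of test compound wells and 100% = cytotoxic reference compound wells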
# Ba/F3 V617F tox – loss of viability in JAK2V617F-driven Ba/F3 cells | Ba/F3 EpoR-JAK2V617F viability, ATP luminescence | inhibition, % at 5.6 µM | 1.1% of 220,000 active | AID 1446;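 active = inhibition above the campaign mean plus 3 SD over all tested compounds, cut at about 24% in these data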;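 also: cytokine-independent growth of Ba/F3 cells driven by EpoR plus mutant JAK2; 0% = DMSO-treated cells and 100% = JAK inhibitor I control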
# KLF5 inh confirm – confirmation of KLF5 inhibitors | shares compounds with KLF5 inhibitor | DLD-1 KLF5 promoter firefly luciferase reporter, luminescence | inhibition, % at 4 µM | 79% of 610 active | AID 1834;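 active = inhibition above a set limit taken from the earlier primary screen, cut at about 63% in these data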;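 also: 0% = DMSO wells and 100% = LY294002 at 200 µM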
# IEC-6 tox-2 – rat IEC-6 cytotoxicity, KLF5 inhibitor counter-screen. shares compounds with KLF5 inhibitor. IEC-6 rat intestinal cells, viability luminescence. inhibition, % at 4 µM. 56% of 610 active. AID 1905; in the data active = inhibition above about 23%;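 also: cells exposed to compounds for 48 hours before viability read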
# IEC-6 cytotox cf – confirmation of cytotoxic compounds in rat IEC-6 intestinal epithelial cells | shares compounds with IEC-6 tox-1 | inhibition, % at 5 µM | IEC-6 rat intestinal epithelial viability, luminescence | 63% of 1,900 active;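 also: 0% = vehicle and 100% = reference cytotoxic drug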
# The depositor's hits bear a star; ? = inconclusive; . = no result shown. Only some compounds are listed: those with a hit (about 2.2% of all), similar ones and a draw of the others. Rule as the data show it, unless noted: active = inhibition above about 22%; inactive = the rest.
SMILES,KLF5 inhibitor,aSyn 5UTR inh,APP transl inh,BaF3 tox,IEC-6 tox-1,Ba/F3 V617F tox,IEC-6 cytotox cf,others
O=C1C(Cl)=C(Nc2ccc(O)cc2)C(=O)c2ccccc21,48,-59,.,59*,102*,39*,56*,
O=C(N/N=C/c1cc(Cl)ccc1O)c1cccnc1,79*,-10,.,.,60*,.,29*,KLF5 inh confirm=89*;IEC-6 tox-2=16
CCOc1ccc(NC(=O)CC)cc1,-12,16,9,5,-2,-2,.,
CCOC(=O)c1[nH]c(C)c(/C(O)=C2\C(=O)C(=O)N(CCN3CCOCC3)C2c2cccs2)c1C (stereo not drawn),-10,3,23,0,26*,-1,6,
CCOc1ccccc1C1CC(=O)Nc2cc3c(cc21)OCO3 (stereo not drawn),74*,66*,90*,75*,83*,79*,57*,KLF5 inh confirm=91*;IEC-6 tox-2=65*
CCN(CC)CCCNc1nc(SC)nc2sc3c(c12)CCN(C)C3,-24,3,.,.,-5,.,.,
Nc1ccc(C(=O)n2c3ccccc3c3ccccc32)cc1,79*,117*,94*,73*,83*,68*,58*,KLF5 inh confirm=85*;IEC-6 tox-2=60*
COc1ccc(OC)c(Nc2c3c(nc4ccccc24)CCC3)c1,64*,106*,.,.,85*,.,58*,KLF5 inh confirm=111*;IEC-6 tox-2=63*
C#CCOc1ccc(C2C3=C(COC3=O)Nc3cc4c(cc32)OCO4)cc1OC (stereo not drawn),79*,132*,95*,95*,95*,94*,84*,KLF5 inh confirm=88*;IEC-6 tox-2=83*
COc1cccc(C(=O)Nc2ccc(N3CCN(C(=O)c4cccs4)CC3)cc2)c1,63*,-162,.,.,77*,.,34*,KLF5 inh confirm=56;IEC-6 tox-2=35*
CCOc1ccc2c(c1)C(C)=CC(C)(C)N2S(=O)(=O)c1ccc(C)cc1,68*,103*,95*,77*,90*,79*,59*,KLF5 inh confirm=91*;IEC-6 tox-2=55*
CCOc1ccc(-c2cc(C(=O)N3CCN(C)CC3)c3ccccc3n2)cc1,-54,-136,-37,7,-2,1,.,
COc1ccc(S(=O)(=O)NCc2ccccn2)cc1NC(=O)c1ccccc1F,64*,52,.,.,76*,.,52*,KLF5 inh confirm=81*;IEC-6 tox-2=53*
O=C(COC(=O)c1cc(S(=O)(=O)N2CCOCC2)ccc1O)NCCc1ccccc1,19,-9,4,10,-4,2,.,
CCOc1ccc(NC(=O)CN(C)C(=O)c2ccc(=O)[nH]c2)cc1OCC,-15,-3,.,.,3,.,.,
Cc1ccc(-c2csc3ncn(CC(=O)O)c(=O)c23)cc1C,-19,0,.,.,2,.,.,
COC(=O)c1ccc(C(=O)NC2CCCc3c2cnn3-c2ccc(C)c(C)c2)cc1 (stereo not drawn),68*,104*,.,.,76*,.,58*,KLF5 inh confirm=76*;IEC-6 tox-2=55*
O=C(O)c1cccnc1Nc1ccc(Cl)cc1,-11,-3,-10,33*,34*,28*,23*,
O=C(Cc1c(F)cccc1Cl)Nc1ccccc1C(=O)N1CCCCC1,.,2,.,.,.,.,.,
O=C(CSc1ccc(-c2ccncc2)nn1)c1ccccc1,-19,2,25,4,12,6,.,
CC(C(=O)NCCCn1ccnc1)(c1ccccc1)c1ccccc1,-35,2,.,.,0,.,.,
CC(C)N1CCc2c(sc(NC(=O)c3ccc([N+](=O)[O-])o3)c2C(N)=O)C1,72*,104*,.,.,99*,.,86*,KLF5 inh confirm=55;IEC-6 tox-2=90*
Cc1nc2ccccn2c1-c1csc(Nc2cccc(O)c2)n1,74*,49,89*,78*,5,80*,.,KLF5 inh confirm=68*;IEC-6 tox-2=4
CCOC(=O)COc1cccc2c(=O)n(CC(=O)NCc3ccc(F)cc3)ccc12,63*,75*,.,68*,7,72*,.,KLF5 inh confirm=80*;IEC-6 tox-2=23*
CCCCC(=O)NC(c1ccc(C(C)C)cc1)c1ccc2cccnc2c1O (stereo not drawn),69*,112*,.,.,16,.,.,KLF5 inh confirm=80*;IEC-6 tox-2=46*
Cc1ccc(-n2c(SCC(=O)Nc3ccc(N4CCOCC4)cc3)nc3ccccc3c2=O)cc1,-11,23,0,5,-4,0,.,
O=c1oc2ccccc2c(Nc2cccc3cccnc23)c1[N+](=O)[O-],-7,-19,-16,6,61*,2,-6,
O=C(NCc1ccccc1)C1=C[C@@H](c2csc3ccccc23)C[C@@H](OCCCCO)O1,70*,95*,9,57*,30*,25*,16,KLF5 inh confirm=61;IEC-6 tox-2=7
CCOc1ncccc1C(=O)N1CCN(c2cccc(C)c2C)CC1,73*,-15,95*,81*,86*,81*,54*,KLF5 inh confirm=85*;IEC-6 tox-2=60*
COc1ccccc1NS(=O)(=O)c1ccc(C)c(C(=O)NCCCN2CCCC2=O)c1,.,0,.,.,.,.,.,
